# High-throughput results (PubChem)
# KB-V1 cytotox = kills drug-selected multidrug resistant KB-V1 cells; KB-V1 MDR cells viability, CellTiter-Glo, 72 h; Potency, µM (titrated, usually from 46.1 µM), most hits filed as cytotoxic; hit rate 3.4% among 400,000; further: nearly all actives have a fitted effect of over 60% in size
#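 Cells of the MDR subline KB-V1 are plated, dosed with compound at multiple concentrations, and incubated 72 h at 37 degrees C; CellTiter-Glo is then added and luminescence read after 10 min.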
# HT1080NT lethal = kills 2HG-producing HT-1080-NT fibrosarcoma cells; HT-1080-NT fibrosarcoma viability, CellTiter-Glo ATP luminescence, 48 h; Potency, µM (highest dose often 46.1 µM), most hits filed as cytotoxic; hit rate 1.6% among 360,000; AID 686970;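 further: NT is the 2HG producing partner of a matched IDH1 knockdown line; nearly all actives have a fitted effect of over 55% in size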
#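 Viability by CellTiter-Glo luminescence after 48 h compound exposure at 37C of HT-1080-NT cells (750/well, RPMI, 5% FBS). % activity scaled between DMSO wells and medium-only wells, then curve-fitted and categorized by curve class.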
# KB-3-1 cytotox = KB-3-1 parental cell cytotoxicity; KB-3-1 viability, CellTiter-Glo ATP luminescence, 72 h; hit rate 1.4% among 400,000; AID 1347075; Potency, µM (series often up to 46.1 µM), most hits filed as cytotoxic; further: nearly all actives have a fitted effect of over 60% in size
#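 Parental KB-3-1 viability, qHTS format: 72 h compound exposure, 37 °C; CellTiter-Glo; media-only wells and DMSO plates as controls; concentration-effect fits on corrected data.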
# HT1080 IDH1KD tx = toxicity to HT-1080 IDH1 knockdown cells (counter line) | HT-1080 IDH1 knockdown viability, ATP luminescence, 48 h | Potency, µM (titrated, usually from 46.1 µM), hits mostly cytotoxic | hit rate 2% among 360,000
#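 Using the IDH1-knockdown HT-1080 line run in the same batch and compound series as the NT line, viability after 48 h at 37 °C was determined by CellTiter-Glo luminescence and expressed as % activity.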
# IL1B secr inh = inhibitors of inflammasome signaling (IL-1 beta secretion); THP-1 LPS/ATP IL-1B secretion, AlphaLISA, 16 h; active compounds read low; activity change, % at 57.5 µM; hit rate 4.7% among 360,000; AID 743279; in the data active means activity change below about -50%; inconclusive means mostly about -30% to -49%
#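 Secreted IL-1B measured by AlphaLISA bead assay after 16 h compound exposure of THP-1 cells; compounds (final up to 57.5 uM) added 1 h before LPS (250 ng/mL) and ATP (1.25 mM) stimulation; lower signal means less secretion.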
# Numbers stand for hits; – = inactive; ? = inconclusive; · = no result given; ! = a repeat was not active; [ ] = remark or other dose. Shown are actives, neighbours in structure and some others; about 8.8% of the full set was active somewhere. Unless noted, the call rests on the fitted dose curve; in most records, active means well fitted curve in the direction sought with a large enough effect; inconclusive means small, poorly fitted or top-dose-only effect, or another doubt; inactive means no such curve, though single readings can be large; an effect the other way counts as inactive or inconclusive.
SMILES,KB-V1 cytotox,HT1080NT lethal,KB-3-1 cytotox,HT1080 IDH1KD tx,IL1B secr inh
COc1ccc(NC(=O)COc2ccc(S(=O)(=O)NC3CCCCC3)cc2)c(OC)c1,–,·,–,·,·
C[C@H](CO)N1C[C@H](C)[C@@H](CN(C)Cc2ccc(Cl)c(Cl)c2)Oc2c(NC(=O)C3CCOCC3)cccc2C1=O,–,–,–,–,–
O=C(OCC(=O)N1CCN(C(=O)c2ccco2)CC1)c1cc(-c2ccc(Cl)c(Cl)c2Cl)nc2ccccc12,21µM,–,?,?,–
CCN(CC(=O)Nc1cccc(F)c1)Cc1nc2ccccc2c(=O)[nH]1,–,–,–,–,–
CCCS(=O)(=O)NC(=O)C1(C)CCN(C(=O)c2cccc(C(F)(F)F)c2)C1 (configuration not stated),–,–,–,–,–
CCCCOc1ccc2c(c1)C(=O)c1cc(O)ccc1-2,–,?,–,?,-100.8
CC(C)C(OC(=O)c1nsc(Cl)c1Cl)C(=O)NCC1CCCO1 (configuration not stated),–,–,–,–,–
CCOc1cc(CNCCCN2CCOCC2)cc(Br)c1OCc1ccccc1Cl,?,7.3µM,?,8.2µM,-101
CC1Cc2ccccc2N1C(=O)COc1ccc2c(c1)OCO2 (configuration not stated),?,–,–,–,-56
CCOc1ccc(-c2cccc(NS(=O)(=O)c3cccc([N+](=O)[O-])c3)c2)nn1,–,–,–,–,–
CCCCCCCCCCCCCCCCCCN(CCCCCCCCCCCCCCCCCC)c1ccc(C=O)cc1,–,·,–,·,·
CC1(C)CC(=O)c2cc(C(=O)Nc3cccc4ccccc34)c(=O)[nH]c2C1,–,·,–,·,·
CC1CCN(c2ccc3nnc(CCC(=O)N4CCCCC4)n3n2)CC1,–,–,–,–,–
COc1cc2nc(C3CCC3)nc(N3CCN(c4ccccn4)CC3)c2cc1OC,?,–,?,–,-99
O=C(Nc1cccc(F)c1)c1ccc2snnc2c1,?,·,–,·,·
CCCCCCCn1c2c(c(=N)c3ccccc31)CCC2,?,?,?,12µM,?
CCC1(C)Cc2c(sc3[nH]c(=O)[nH]c(=O)c23)CS1 (configuration not stated),12µM,–,–,–[9.24 µM],–
CC1CCCC(=NNC(=O)C2COc3ccccc3O2)C1 (configuration not stated),?,–,–,–,–
CCCCNc1c(-c2ccc(SC3CCCCC3)c(OC)c2)nc2ccc(C)cn12,?,?,?,?,-68.5!
Cc1cc(C)n(-c2nc3ccccc3nc2Nc2ccc(N(C)C)cc2)n1,–,·,–,·,·
COc1ccc2nc3cc(Cl)ccc3c(Nc3cc(C(C)C)c(O)cc3C)c2c1,?,20.6µM,?,?,-90.1
CC(C)C[C@@H](CN1CCCC1CN1C(=S)NC[C@@H]1Cc1ccccc1)N1C[C@H](Cc2ccc(O)cc2)N(CC2CCCCC2)C1=S (some centres not stated),?,?,–,?,–
CCOC(=O)c1c(NC(=O)C(=O)N/N=C/c2ccc(OCC)cc2)sc2c1CCCCC2,16µM,–,–,–,–
COc1ccc(C(=O)C2CCCN(Cc3c[nH]c4ccccc34)C2)c(OC)c1 (configuration not stated),–,?,–,?,?
O=C(Cc1ccc(Cl)cc1)Nc1ccc(S(=O)(=O)Nc2cnc3ccccc3n2)cc1,–,–,–,–,–
SMILES,KB-V1 cytotox,HT1080NT lethal,KB-3-1 cytotox,HT1080 IDH1KD tx,IL1B secr inh
O=C(Cc1ccccc1)Nc1ccc2c(c1)OC1(CCCC1)O2,?,–,–,–,–
Nc1cc(N2CCCC2)c(Cl)cc1[N+](=O)[O-],8.2µM,–,?,–,–
CC1(C(=O)Nc2cccc(-n3cnnn3)c2)Cc2ccccc2C(=O)O1 (configuration not stated),11.6µM,–,–,–,–
Cc1ccc(OCC(=O)N/N=C/c2cc([N+](=O)[O-])ccc2N2CCCCC2)cc1,–,–,–,–,–
CC(C)(C)OC(=O)N1CCC(NC(=O)c2[nH]cnc2C(=O)Nc2cccc(Cl)c2)CC1,?,–,–,–,-58
CC(C)(C)n1nnnc1C(c1ccccc1)N1CCCN(Cc2ccc(F)cc2)CC1 (configuration not stated),?,–,–,–,–
O=C(CSc1nc2ccccc2c(=O)n1-c1ccccc1)N1CCCc2ccccc21,?,–,–,–,–
Cc1ccc(S(=O)(=O)N2CCOC2CNC(=O)C(=O)NCCN2CCOCC2)cc1 (configuration not stated),–,–,–,–,–
CC(=O)Nc1cc(-c2cccc(C(=O)NCCN(C)C)c2)cn2c(-c3cccc(C(F)(F)F)c3)cnc12,?,18.4µM,?,20.6µM,–
COc1ccc(-c2nc3ccccc3[nH]2)cc1,?,10µM,?,11µM,–
COc1cccc2c1C(=O)c1c(O)c3c(c(O)c1C2=O)CC(O)(C(=O)CO)CC3OC1CC(N(C)C)C(O)C(C)O1 (configuration not stated),13µM,?,?,0.41µM,-100
O=C1/C(=N\S(=O)(=O)c2cccs2)C([n+]2cccc(Cc3ccccc3)c2)=C([O-])c2ccccc21,–,5.2µM,?,5.8µM,·
O=C(CSc1ccc(-c2ccncc2)nn1)N1CCN(c2ccccc2)CC1,15µM,–,–,–,–
CCc1ccc2[nH]c(=O)c(-c3ccccc3)c(O)c2c1,–,–,–,–,–
Cc1ccc(C(c2nnnn2Cc2cccs2)N2CCN(Cc3ccc4c(c3)OCO4)CC2)cc1 (configuration not stated),–,–,?,?,-64
CCCN1C(=O)c2ccccc2NC1c1ccc(OC)cc1O (configuration not stated),5.8µM,–,?,–,–
CCOC(=O)C(NC(=O)c1ccccc1)(OCc1ccc(F)cc1)C(F)(F)F (configuration not stated),–,–,–,–,–
Cc1cc2c(cc1C)N[C@]1(C[C@H]3CCCC(=O)N4CC[C@@H](C1)[C@@H]34)C(=NC1CCCCC1)N2,–,·,–,·,·
COc1ccc(C(CCNCc2ccc(N(C)C)cc2)c2ccccc2)cc1 (configuration not stated),?,18µM,–,?,-101
CC(C)(C)c1ccc(NC(=O)N2CCCN(c3ccc([N+](=O)[O-])cn3)CC2)cc1,10µM,–,?,?,·
Cc1ccc2nc3sc(C(=O)NCc4ccco4)c(N)c3cc2c1,–,–,–,–,–
CN(C)c1ccc(/C=C/c2c[n+](C)cc3ccccc23)cc1,–,·,0.46µM,·,·
Cn1c(N2CCN(C(c3ccccc3)c3ccccc3)CC2)nc2c1c(=O)[nH]c(=O)n2C,21µM,–,?,–,–
CCOc1ccccc1-c1nc(CN2CCN(C(=O)c3ccco3)CC2)c(C)o1,–,–,–,–,–
O=c1c2cc(Cl)ccc2[nH]c(=S)n1Cc1ccco1,–,7.9µM,–,11µM,–
Cc1onc(-c2ccccc2)c1CNS(=O)(=O)c1ccccc1[N+](=O)[O-],–,–,–,–,–
CC1=NOC(=O)/C1=C\c1ccc(-c2cccc(Cl)c2)o1,?,?,–,18µM,-100
Cc1cccc(NC(=O)CSc2nncn2C)c1,–,·,–,·,·
